Values joined by “and” are separate entries in the source; they are usually repeats but may differ in a detail not shown here. Equal entries are not always repeated. Screen size: about 16,000 compounds; about 5,800 (36%) were called active. Another 23% or so got no clear call; they are omitted. Calls follow the shape of the dose curve; as a rule, active = well fitted curve in the direction sought with a large enough effect; inconclusive = small, poorly fitted or top-dose-only effect, or effect the other way; inactive = no such curve, though single readings can be large or run the other way. Some of the results follow. More than one record can exist for a structure, and the calls need not agree.
% is scaled to controls: 0 for no effect and ±100 for the full control effect.

In the experiment the target is Cytochrome P450 2C19 (Homo sapiens) (UniProt P33261). The experiment is described as follows: Cytochrome panel assay with activity outcomes. Conditions: recombinant CYP, pro-luciferin dealkylation, luminescence, p450-cyp2c19; series mostly up to 57.1 µM; activity, negative = inhibition: at the top concentration.
Chain of Cytochrome P450 2C19 (Homo sapiens) (P33261 whole entry, looked up): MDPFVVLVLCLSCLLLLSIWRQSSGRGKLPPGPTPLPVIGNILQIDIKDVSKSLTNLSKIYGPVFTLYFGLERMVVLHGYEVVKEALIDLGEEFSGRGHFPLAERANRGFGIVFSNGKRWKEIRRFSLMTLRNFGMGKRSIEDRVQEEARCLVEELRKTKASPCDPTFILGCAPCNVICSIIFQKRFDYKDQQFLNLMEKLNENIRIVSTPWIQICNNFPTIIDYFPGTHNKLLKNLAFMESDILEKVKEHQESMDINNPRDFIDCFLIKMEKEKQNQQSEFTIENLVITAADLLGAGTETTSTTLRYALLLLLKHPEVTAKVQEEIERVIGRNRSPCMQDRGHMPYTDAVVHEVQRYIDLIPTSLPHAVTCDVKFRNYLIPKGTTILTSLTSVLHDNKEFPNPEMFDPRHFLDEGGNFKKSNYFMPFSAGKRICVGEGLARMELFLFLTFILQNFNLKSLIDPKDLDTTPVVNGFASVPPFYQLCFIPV
In the case of `Ic1ccccc1CN[C@@H]1C2CCN(CC2)[C@H]1C(c1ccccc1)c1ccccc1`, the AC50 – broadly, the concentration at which the activity in the assay is half-maximal – is “inactive”. `O=[N+]([O-])c1ccc(S(=O)(=O)Cc2ccccc2)c([N+](=O)[O-])c1`: the AC50 was 2 µM (active). `CC(=NCCN1CCOCC1)c1c(O)n(Cc2ccccc2)c(=O)[nH]c1=O`: the “activity, negative = inhibition” value is 8.57% (inactive). Same read-out and setting: in the case of `Nc1nc2ccc(Cl)cc2c2nc(-c3ccco3)nn12` it was -17.9% (inactive); in that of `O=C(O)Cc1cnc[nH]1`, 0.662% (inactive). Regarding `CCc1ccccc1NC(=S)NC1CC2CCC(C1)N2Cc1ccco1` (configuration not stated), the “activity, negative = inhibition” value is -14.7% (inactive). With `O=[N+]([O-])c1cc(-c2ccc([As](=O)(O)O)cc2)ccc1[As](=O)(O)O`, the activity, negative = inhibition is 22.9% [at 11.4 µM] (inactive).

Regarding `CCCCC1(CCCC)C(=O)NC(=Nc2cccc(C)c2)NC1=O`, the AC50 is 2.24 µM (active). On to `C=Cn1ccnc1P(=S)(c1nccn1C=C)C1CCCCC1`, for which the concentration at half-maximal activity (AC50) was 3.55 µM (active). In the case of `Clc1cc(I)cc(Cl)c1NC1=NCCN1`, the “activity, negative = inhibition” value is -0.585% (inactive). Consider `C[C@H](Br)C(=O)N[C@H](CO)C(=O)O`, for which the activity, negative = inhibition is 4.64% [at 11.4 µM] (inactive). For `CN1CCN(c2ccc([N+](=O)[O-])c(N/N=C3\CN4CCC3CC4)c2)CC1`, the AC50 was 7.08 µM (active). Consider `O=C1CCCN1CC#CCN1CCCC1`, for which the AC50 result is “inactive and 158 nM (active)”. Take `CC(C)CN1CC2(CCN(C(=O)Oc3ccccc3)CC2)C1`: the AC50 result was “inactive”. Consider `CP(=O)(O)C1=CCNCC1`, for which the “activity, negative = inhibition” value is -20.7% (inactive).

For `c1ccc(CN2CCCC3(CCNCC3)C2)cc1`, the “activity, negative = inhibition” value was -12.1% (inactive). Regarding `CC(C)C12CN3CC(C(C)C)(CN(C1)C3c1cccnc1)C2=O` (configuration not stated), the concentration at half-maximal activity (AC50) was 14.1 µM (active).

For `COc1cccc(-n2c(O)c(C=NCCN3CCOCC3)c(=O)[nH]c2=O)c1`, the “activity, negative = inhibition” value is 9.05% (inactive). On the same count and under the same terms, in the case of `CS(=N)(=O)CC[C@H](N)P(=O)(O)O` (some centres not stated) it was 2.48% [at 11.4 µM] (inactive); in that of `Cc1nc2ccccc2cc1C[N+]12CN3CN(CN(C3)C1)C2`, -23.7% [at 11.4 µM] (inactive). Take `CNC[C@H](O)c1ccc(O)cc1`: the activity, negative = inhibition was -3.18% [at 25.6 µM] (inactive). Turning to `CN1[C@@H](CC(=O)c2ccccc2)CCC[C@@H]1C[C@@H](O)c1ccccc1`, the “activity, negative = inhibition” value was 1.66% [at 25.6 µM] (inactive).

For the molecule `COc1cc2c(cc1OC)[C@@]13CCN4C=C5CCO[C@H]6CC(=O)N2[C@@H]1[C@@H]6[C@H]5C[C@H]43`, the “activity, negative = inhibition” value is 32% [at 11.4 µM] (inactive).

As to `N[C@H](C(=O)O)c1cc(=O)[nH]o1`, the AC50 result is “inactive”.

As for `N[C@@H](CP(=O)(O)O)C(=O)O`, the “activity, negative = inhibition” value is 9.32% [at 11.4 µM] (inactive). As to `C[C@H](c1ccccc1)N1CCN([C@@H](C)c2ccccc2)CC1`, the activity, negative = inhibition was -29.5% [at 11.4 µM] (inactive). Same read-out and setting: the result for `N[C@@H](Cn1cc(I)c(=O)[nH]c1=O)C(=O)O` reads 9.16% (inactive); that for `O=[N+]([O-])c1cc(O)c(O)c([N+](=O)[O-])c1`, -35.3% (inactive); that for `CS(=O)(=O)O[C@H]1CN2CCC1CC2`, 20.2% [at 11.4 µM] (inactive). On the same count and under the same terms, in the case of `C[N+](C)(C)CCCCCC[N+](C)(C)C` it was 29.6% (inactive); in that of `C[C@]12CC[C@@H]3[C@H](CCC4=CC(=O)CC[C@]43C)[C@]1(O)CC[C@@]2(O)C(=O)CO`, 24.8% [at 11.4 µM] (inactive).

Consider `CC(=NCc1ccco1)c1c(O)n(-c2ccccc2)c(=O)[nH]c1=O`, for which the AC50 was 10 µM (active).

As to `NCCCC[C@H](N[C@@H](CCc1ccccc1)C(=O)O)C(=O)N1CCC[C@H]1C(=O)O`, the activity, negative = inhibition is 33.4% [at 25.6 µM] (inactive). In the case of `CC(N)Cc1ccccc1Sc1ccc(O)cc1` (configuration not stated), the concentration at half-maximal activity (AC50) was 15.8 µM (active). Take `N=C(N)n1cc(/C=N\N=C(N)N)cn1`: the activity, negative = inhibition is 16.3% [at 11.4 µM] (inactive). With `O=C1CS[C@@H](c2ccccc2Cl)c2cc(Cl)ccc2N1`, the concentration at half-maximal activity (AC50) was 25.1 µM (active). For the molecule `CCCN(CCC)CCc1c[nH]c2ccc(C(N)=O)cc12`, the “activity, negative = inhibition” value was -15% (inactive).

Regarding `COC(=O)N1CCC2(CCCN(C)C2)CC1`, the “activity, negative = inhibition” value is -41.1% (inactive). The same measure, in the same setting: in the case of `CC(C)N[C@@H](C)Cc1ccc(I)cc1` it was 14.9% (inactive); in that of `NS(=O)(=O)c1ccc(-c2ccc([As](=O)(O)O)cc2)cc1`, 24.2% [at 11.4 µM] (inactive). In the case of `COc1cc(CCN)ccc1O`, the AC50 entry was “inactive”.

Take `CCCN1CC[C@@H]2c3cc(O)ccc3CC[C@H]21`: the “activity, negative = inhibition” value is -19% (inactive). Take `NS(=O)(=O)C[C-]1C=C[CH]([Sb-]([Cl])([Cl])([Cl])([Cl])[Cl])C=C1.c1ccncc1` (configuration not stated): the activity, negative = inhibition is 12.8% [at 11.4 µM] (inactive). Same read-out and setting: the result for `C[C@@]12CC[C@H]3[C@@H](CC=C4C[C@H](OS(=O)(=O)O)CC[C@]43C)[C@H]1CCC2=O` reads -11.8% (inactive); that for `Cn1c[n+](C)cc1C(O)c1ccccc1` (configuration not stated), -3.97% (inactive).

On to `CCc1ccc(CCN2CCCCC2)nc1`, for which the activity, negative = inhibition is -27.8% [at 11.4 µM] (inactive). In the case of `C[C@@H](COc1ccccc1)N(CCCl)Cc1ccccc1`, the half-maximal activity concentration (AC50) was 10 µM (active).

These data come from PubChem BioAssay AID1851 (National Center for Advancing Translational Sciences (NCATS), 2009).
